Results as given in PubChem BioAssay AID1672 (Johns Hopkins Ion Channel Center, 2009).
About 2,600 (0.84%) of roughly 310,000 compounds were called active.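 How the source made its calls: active means fluorescence ratio B-score at or below minus 3 SD of library scores, with starting-brightness B-score within 2 SD (cut at about -4.2 in these data); inactive means the rest.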 For the sample, actives were picked, then their nearest neighbours and some compounds at random.

Target: Inward rectifier potassium channel 2 (Mus musculus) (UniProt P35561)
Sequence (P35561 whole entry, looked up): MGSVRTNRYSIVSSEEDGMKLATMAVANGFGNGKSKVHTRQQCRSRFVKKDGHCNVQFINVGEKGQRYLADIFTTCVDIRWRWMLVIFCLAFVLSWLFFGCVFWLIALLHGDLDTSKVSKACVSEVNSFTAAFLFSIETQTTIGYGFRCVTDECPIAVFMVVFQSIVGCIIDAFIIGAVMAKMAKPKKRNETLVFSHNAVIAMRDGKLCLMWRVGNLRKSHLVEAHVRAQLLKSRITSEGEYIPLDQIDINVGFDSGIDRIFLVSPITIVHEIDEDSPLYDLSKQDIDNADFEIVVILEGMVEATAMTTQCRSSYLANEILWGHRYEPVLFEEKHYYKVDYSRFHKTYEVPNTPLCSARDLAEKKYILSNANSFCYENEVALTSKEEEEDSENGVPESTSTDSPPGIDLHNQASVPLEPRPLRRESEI
Assay: inhibitors of mouse Kir2.1 inward-rectifier potassium channel (AID 1672);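 further: channel flux triggered by added potassium and thallium sulfate stimulus; B-score of peak minus minimum fluorescence over baseline after thallium stimulus; more negative B-score means stronger Kir2.1 block with less thallium influx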
Settings: HEK293-Kir2.1, FluxOR thallium flux fluorescence; at 10 µM; hits give low values

SMILES	B-score
CCOC(=O)c1cc(NC(=O)c2cccnc2)ccn1	0.04 (inactive)
O=C(NNC(=O)c1ccc(-c2ccccc2)cc1)Nc1ccccc1	-0.44 (inactive)
O=C(NC(Nc1nc2ccc([N+](=O)[O-])cc2s1)(C(F)(F)F)C(F)(F)F)c1ccccc1	-10.5 (active)
O=C(Cc1cccc2ccccc12)NCCC1=CCCCC1	-1.35 (inactive)
O=C(CCl)NNc1nc(-c2ccccc2)c2cc(Cl)ccc2n1	0.44 (inactive)
S=C(Nc1ccc(Br)cc1)NC1CCN(Cc2ccccc2)CC1	-9.22 (active)
O=C(CCC1CCCCC1)Nc1cc(C(F)(F)F)ccc1N1CCOCC1	-0.88 (inactive)
Cc1nc(-c2ccccc2)sc1C1(C)CC(c2cccnc2)=NO1 (stereo not drawn)	-0.61 (inactive)
Fc1ccccc1Cn1cnc(NC(=S)NCCc2ccccc2)n1	1.75 (inactive)
CN(Cc1c(F)cccc1Cl)C(=O)CNC(=O)c1ccc2c(c1)OCO2	0.45 (inactive)
COCCCNC(=S)N(Cc1ccccc1)Cc1ccc(F)cc1	-4.64 (active)
Cc1ccc(S(=O)(=O)NC(C)C(=O)NCc2ccc(Cl)cc2)cc1 (stereo not drawn)	1.6 (inactive)
CC(NC(=O)c1ccc(N2CCNCC2)c([N+](=O)[O-])c1)C12CC3CC(CC(C3)C1)C2 (stereo not drawn)	-8.06 (active)
Cc1csc(NC(=O)c2ccc(C)s2)n1	0.01 (inactive)
CC(C)CN(C(=O)Cn1c(=O)cnc2ccccc21)C1CCS(=O)(=O)C1 (stereo not drawn)	-2.2 (inactive)
O=C(O)C1C2C=CC(C2)C1C(=O)NCc1ccccc1 (stereo not drawn)	-0.26 (inactive)
COc1ccc(Cn2nnc3c(=O)[nH]c(C4CCN(C(=O)c5ccccc5Cl)CC4)nc32)cc1	1.59 (inactive)
CC(C)(C)CC(C)(C)NCC(O)COCCOc1ccc(Br)cc1 (stereo not drawn)	-6.18 (active)
CCOc1ccc(S(=O)(=O)NCCC(=O)N2CCCCCCC2)cc1	-0.07 (inactive)
CCN1CCN(c2ccc(S(=O)(=O)N3CCCCC3)cc2NC(=O)c2cccc(NC(C)=O)c2)CC1	0.95 (inactive)
CCOc1ccc(/C=C/C(=O)N(CC)CC(=O)NCc2cccs2)cc1OC	0.23 (inactive)
N=c1c2c(-c3ccccc3)c(-c3ccccc3)n(Cc3ccccc3)c2ncn1CCCO	-6.86 (active)
C=CCc1cc(S(=O)(=O)c2ccc(O)c(CC=C)c2)ccc1O	-6.7 (active)
O=C(CN1C(=O)NC2(CCCC2)C1=O)OCCOc1ccc(F)cc1	0.63 (inactive)
CN(C(=O)c1cc2c(=O)n3ccccc3nc2s1)C1CCCCC1	-0.51 (inactive)

SMILES	B-score
C=CCc1cc(C)ccc1OCCCn1ccnc1	0.46 (inactive)
COc1ccc(S(=O)(=O)NCC(c2ccc(C)cc2)N2CCN(C)CC2)cc1OC (stereo not drawn)	1.23 (inactive)
[O-][n+]1ccc(OCc2ccccc2)cc1	0.47 (inactive)
COc1ccc(CCNC(=O)C(=O)NCC2CCCN2S(=O)(=O)c2cccs2)cc1OC (stereo not drawn)	-0.91 (inactive)
CC1(C)NC(=O)N(CCOc2cccc(Oc3ccccc3)c2)C1=O	-4.68 (active)
O=C(CCNC(=O)Cn1ccc2ccccc2c1=O)NCCC1=CCCCC1	-0.38 (inactive)
COC(=O)c1c(-c2ccsc2)oc2ccc(-c3cc(OC)c(OC)c(OC)c3)cc12	0.77 (inactive)
Cc1ccccc1NC(=O)COc1cccc2c1CCNC2=O	-0.1 (inactive)
Cc1cccc(N2CC(C(=O)Nc3ccccc3N3CCCC3)CC2=O)c1C (stereo not drawn)	0.2 (inactive)
COc1ccc(OCC(O)CN(C)C(=O)C(C)Oc2ccccc2)cc1 (stereo not drawn)	-0.09 (inactive)
COC(=O)c1ccc(NS(=O)(=O)c2cc3c4c(c2)C(C)C(=O)N4CCC3)cc1 (stereo not drawn)	-0.99 (inactive)
CC(C)Sc1nnc([C@H](Cc2ccccc2)NC(=O)OC(C)(C)C)o1	-0.51 (inactive)
CCCC(=O)C1CCN(Cc2ccccc2)CC1	-3.46 (inactive)
Clc1c(OCCCn2ccnc2)ccc2ccccc12	-7.14 (active)
Clc1cccc(Cl)c1OCCOCCNCc1ccccc1	-7.4 (active)
CCN(CC(=O)Nc1ccccc1C(F)(F)F)C(=O)CSCc1c(C)noc1C	-0.18 (inactive)
CCCCn1c(N)c(N(CC(C)C)C(=O)c2cccc(S(=O)(=O)N3CCN(C(C)=O)CC3)c2)c(=O)[nH]c1=O	-1.82 (inactive)
CCN(CC(=O)NCc1cccs1)C(=O)c1ccc(OC)c(S(=O)(=O)N2CCOCC2)c1	-0.52 (inactive)
Cc1cc(OCC(=O)N(C)c2c(N)n(Cc3ccccc3)c(=O)[nH]c2=O)c(C(C)C)cc1Cl	-0.39 (inactive)
Cc1sc(NC(=O)C2=COCCO2)c(C#N)c1C	-0.98 (inactive)
COc1ccccc1CSc1ncc(-c2ccc([N+](=O)[O-])cc2)[nH]1	0.65 (inactive)
CC(O)CNCCOc1cccc(Oc2ccccc2)c1 (stereo not drawn)	-2.96 (inactive)
Cc1ccc(NC(=O)CN(C)Cc2ccc(F)cc2)c([N+](=O)[O-])c1	-0.89 (inactive)
CCC(c1nnc(SCC(=O)NNC(=O)c2ccccc2)n1Cc1ccccc1)N(C)C (stereo not drawn)	0.93 (inactive)
CCCCC(=O)NCc1ccc(F)cc1	0.15 (inactive)

SMILES	B-score
Cc1cc(=O)oc2cc(NC(=O)C(C)Oc3ccccc3)ccc12 (stereo not drawn)	0.76 (inactive)
CCCc1cc(=O)[nH]c(SCC(=O)c2cc(C)n(CCC)c2C)n1	-6.83 (active)
CCn1c(Cc2cccs2)nnc1SCC(=O)c1ccc(C)cc1	-4.88 (active)
O=C(Nc1ncccc1O)c1ccc(S(=O)(=O)N2CCCC2)cc1	-0.16 (inactive)
C=C(C)CNC(=O)c1ccc(OC2CCN(C(=O)COC)CC2)cc1	2.19 (inactive)
COc1ccc(NC(=O)C(=O)NCC(c2ccco2)N2CCc3ccccc3C2)cc1 (stereo not drawn)	1.13 (inactive)
COc1ccc(-c2nn(-c3ccccc3)cc2/C=C2/SC(=S)N(CCCC(=O)O)C2=O)c(C)c1	0.15 (inactive)
CCN(CC)CCn1c2c(c(SCC(=O)Nc3nc4ccccc4s3)nc1=O)CCCC2	0.03 (inactive)
COc1ccccc1-c1nc(SC)n[nH]1	0.18 (inactive)
CN(C)CCOc1ccc(Cl)cc1C(C)(C)C	-4.91 (active)
CC1=NCCN1S(=O)(=O)c1cccc([N+](=O)[O-])c1	0 (inactive)
Cc1ccc(S(=O)(=O)NCCC(=O)NC2CCN(Cc3ccccc3)CC2)cc1	-1.38 (inactive)
CC(=O)c1sc(N)nc1C	0.05 (inactive)
COc1cc(-c2nnc(NC(=O)C3=COCCO3)o2)cc(OC)c1OC	0.99 (inactive)
O=C(Nc1ccc(N2CCCCC2)cc1)c1cc(S(=O)(=O)N2CCOCC2)ccc1F	0.53 (inactive)
CN(c1ccc(OCC(=O)O)cc1)S(=O)(=O)c1ccc2ccccc2c1	-1.8 (inactive)
CCOC(=O)N1CCN(C(=O)c2ccccc2SCC(=O)NCC2CCCCC2)CC1	-1.08 (inactive)
Cc1c(NC(=O)C(C)OC(=O)c2c3c(nc4ccccc24)CCC(C)C3)c(=O)n(-c2ccccc2)n1C (stereo not drawn)	0.01 (inactive)
COc1ccc(CN2CCC(c3nc4ccc(Cl)cc4[nH]3)CC2)cc1	-7.29 (active)
COc1ccc(NC(=O)CN(C)C(=O)c2ccc(NC3CC3)c([N+](=O)[O-])c2)cc1	0.91 (inactive)
CN1c2ccc([N+](=O)[O-])cc2C(C)(C)C12C=Cc1cc(C(=O)O)ccc1O2 (stereo not drawn)	0.63 (inactive)
O=C(Nc1ccccc1Cl)/C(Cl)=C(\Cl)S(=O)c1ccccc1 (stereo not drawn)	-14.3 (active)
CCn1cc(CCC(=O)NCc2ccc(F)cc2)c2ccccc21	-6.18 (active)
CCOC(=O)c1c(C)[nH]c(C(=O)OCC(=O)N2CCCC2=O)c1C	-0.25 (inactive)
O=C(Nc1cccc(-c2cscn2)c1)C1CCN(Cc2ccsc2)CC1	-7.36 (active)

SMILES	B-score
CC(C)Nc1nnc(SC(C)C(=O)N(C)C2CCCCC2)s1 (stereo not drawn)	1.34 (inactive)
Cc1ccc2[nH]cc(CCNC(=O)C3CCCCC3)c2c1	0.62 (inactive)
CN(c1ccccc1)S(=O)(=O)c1ccc(NC(=O)COc2ccccc2)cc1	-1 (inactive)
CN(Cc1ccccc1)CC(O)COc1ccc(CNCc2cc3ccccc3s2)cc1 (stereo not drawn)	-11.4 (active)
Cc1ccc(C)c(CN2CCC(CNC(=O)Nc3ccc(C)c(F)c3)CC2)c1	-0.54 (inactive)
O=C(CSc1nnc(-c2cccnc2)n1Cc1ccco1)c1ccc(Cl)cc1	-3.48 (inactive)
COc1c(C=O)c(CCN(C)C(=O)c2ccc(F)cc2)cc2c1OCO2	-4.35 (active)
COc1ccc(NC(=O)CSc2nnc(Cc3ccccc3)c(=O)n2N)cc1	-1.28 (inactive)
Cc1ccc(SC(C)C(=O)NCc2ccc(F)cc2)cc1 (stereo not drawn)	-0.79 (inactive)
CCCCCOc1ccc(CSC2=NCCN2)cc1[N+](=O)[O-]	-0.86 (inactive)
Cc1nn(CCOc2ccccc2)c(=O)n1-c1ccccc1F	-0.66 (inactive)
CCCCOC(=O)Cn1c(=O)n(CC(=O)OCCCC)c2cc(C)ccc21	-7 (active)
CCCCn1c(N)c(N(Cc2ccccc2OC)C(=O)COc2cc(C)ccc2Cl)c(=O)[nH]c1=O	0.8 (inactive)
CC1(C)Oc2ccc3ccc(=O)oc3c2/C(=C/NCCO)C1=O	-0.79 (inactive)
CCOC(=O)c1cc(C(C)C)sc1NC(=O)COC(=O)c1nccnc1N	-0.16 (inactive)
Cc1ccc(NC(=S)N(CCCN2CCC(C)CC2)Cc2ccco2)cc1	-0.74 (inactive)
CC1CCN(C(=O)c2ccc3c(c2)NC(=O)CN3)CC1	-1.15 (inactive)
COc1ccc(CCNC2=C(Cl)C(=O)N(Cc3ccccc3)C2=O)cc1OC	-1.89 (inactive)
CCCCn1c(N)c(N(CCOC)C(=O)c2cccc(S(=O)(=O)N(C)c3ccccc3)c2)c(=O)[nH]c1=O	-1.94 (inactive)
Cc1ccc(S(=O)(=O)N(Cc2cccc([N+](=O)[O-])c2)C(=O)N2CCN(C)CC2)cc1	1.58 (inactive)
COc1ccc(-c2n[nH]c(C)c2-c2ccccc2OC)c(O)c1	-2.01 (inactive)
O=C(CCCN1CCc2[nH]c3ccc(F)cc3c2C1)c1ccc(F)cc1	-7.87 (active)
Cc1sc2ncnc(N3CCC(C(=O)NNC(=O)c4ccc(F)cc4)CC3)c2c1C	0.05 (inactive)
